Screens deposited in PubChem BioAssay by National Center for Advancing Translational Sciences (NCATS).
Fluorescein fluor: qHTS Assay for Spectroscopic Profiling in Fluorescein Spectral Region; Compound autofluorescence, 480/540 nm, fluorescein-equivalent; stronger effect = higher value; 59,000 tested, 0.91% active; max fluorescein-equivalent concentration, M; in the data active = max fluorescein-equivalent concentration above about 10 nM; inconclusive = between about 1.1 nM and that limit
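Autofluorescence profiling; 100 mM Tris, pH 8.0; incubation 15 min at RT; ex/em 480/540 nm; result as fluorescein-equivalent concentration.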
Rhodamine autofl: qHTS Assay for Spectroscopic Profiling in Rhodamine Spectral Region. Rhodamine-region fluorescence, 547/598 nm, Tris buffer; stronger effect = higher value. max dye-equivalent concentration, M. 59,000 tested, 0.05% active. AID 594, 2007; in the data active = max dye-equivalent concentration above about 11 nM; inconclusive = between about 1.1 nM and that limit
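Read-out is relative fluorescence at 547 nm excitation and 598 nm emission, expressed as dye-equivalent concentration using rhodamine standards on every plate. Each compound was profiled across a concentration series after 15 min in 100 mM Tris, pH 8.0.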
A488 fluor: qHTS Assay for Spectroscopic Profiling in A488 Spectral Region; compound autofluorescence, A488 spectral region, dye equivalency; Compound Type: qHTS ECL - MLSMR; max dye equivalency, M; 59,000 tested, 0.1% active; AID 591, 2007
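Compound autofluorescence was read in 100 mM Tris pH 8.0 after 15 min at room temperature, ex 480 nm/em 540 nm. Intensities were converted to A488 dye-equivalent concentration using an on-plate six-point A488 standard curve.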
A647 autofl: qHTS Assay for Spectroscopic Profiling in A647 Spectral Region. max dye-equivalent concentration, M. Compound fluorescence, A647 channel (570/671 nm), Tris buffer. 59,000 tested, under 10 active;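 also: values scaled relative to a standard on each plate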
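Compounds pinned into 100 mM Tris pH 8.0, 15 min at room temperature, then read with 570 nm excitation/671 nm emission filters. Fluorescence normalized to an on-plate six-point Alexa 647 standard curve, giving dye-equivalent concentration per compound concentration.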
Texas Red fluor: qHTS Assay for Spectroscopic Profiling in Texas Red Spectral Region | max dye-equivalent concentration, M | 59,000 tested, 0.06% active | Compound fluorescence, Texas Red channel, 547/618 nm; stronger effect = higher value; in the data active = max dye-equivalent concentration above about 10 nM; inconclusive = between about 1.1 nM and that limit
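Compound fluorescence was read after 15 min at room temperature in 100 mM Tris, pH 8.0, using 547 nm excitation and 618 nm emission across a concentration series. It was expressed as Texas Red dye-equivalent concentration from an on-plate standard curve.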
Resorufin autofl: qHTS Assay for Spectroscopic Profiling in Resorufin Spectral Region. Compound fluorescence, resorufin region 547/598 nm, buffer; stronger effect = higher value. 59,000 tested, 0.04% active. AID 588, 2007. max dye-equivalent concentration, M
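Compounds in 100 mM Tris buffer, pH 8.0, incubated 15 min at room temperature, then read with 547 nm excitation and 598 nm emission filters. Fluorescence was converted to dye-equivalent concentration using an on-plate six-point resorufin standard curve.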
* = called active by the depositor; i = inactive; ? = inconclusive. Shown are actives, neighbours in structure and some others; about 0.95% of the full set was active somewhere. Unless noted, no rule for the calls is given here.

SMILES	Fluorescein fluor	Rhodamine autofl	A488 fluor	A647 autofl	Texas Red fluor	Resorufin autofl
Cc1c(N=C2Nc3cccc4cccc2c34)c(=O)n(-c2ccccc2)n1C	1.5e-07M*	i	?	2.7e-09	i	i
CCOc1cc(-c2ccc(N)c(OCC)c2)ccc1N	9.8e-08M*	i	?	1e-09	i	i
CCCCC[C@@H](O)[C@@H]1C(=O)O[C@@H](C)[C@@H](O)\C=C/C=C\C=C/C=C\C=C(\C)[C@H](O)C[C@H](O)C[C@H](O)C[C@H](O)C[C@H](O)C[C@H](O)C[C@@H]1O	i	i	i	3.9e-09	?	i
Cc1ccc(C(C)C)c(OCC(O)CN2CCOCC2)c1 (configuration not stated)	?	i	i	2.4e-09	i	i
CCc1cc2c(=O)c(-c3nc4ccccc4[nH]3)coc2cc1OC(=O)N1CCOCC1	1.1e-08M*	i	i	1e-09	i	i
COc1ccc(N=c2oc3cc(O)ccc3cc2C(=O)NCC2CCCO2)cc1 (configuration not stated)	i	i	i	1.4e-09	i	i
N#CC1=C(N)C(C#N)(C#N)C(c2cccnc2)C2CCCC=C12 (configuration not stated)	4.8e-08M*	i	?	3.7e-08	i	i
O=c1ccn([C@H]2O[C@H](CO)[C@@H](O)[C@@H]2O)c(=O)[nH]1	i	i	i	1e-09	i	i
CC(c1ccccc1)C1C(C#N)=C(N)SC(N)=C1C#N (configuration not stated)	i	i	i	1e-09	i	i
CN[C@H]1[C@H](O)[C@@H](O[C@@H]2[C@H](O)[C@@H](O[C@H]3OC(CN)=CC[C@H]3N)[C@@H](N)C[C@H]2N)OC[C@@]1(C)O	?	i	i	1e-09	i	i
CC1=CC(=O)C2=C(C)CC[C@@H]3[C@H](OC(=O)[C@H]3C)[C@H]12	?	i	i	1.6e-08	i	i
COc1cccc2c1C(=O)c1c(O)c3c(c(O)c1C2=O)C[C@](O)(C(=O)CO)C[C@H]3O[C@@H]1C[C@H](N)[C@H](O)[C@H](C)O1	3e-07M*	9.8e-08M*	1.3e-08M*	2.1e-08	9.5e-08M*	7.2e-08M*
CCCCn1c2nc3ccccc3nc2c2c(=O)n(CCC)cnc21	i	i	i	6.5e-09	?	i
CCCCNC(=O)C(C#N)c1nc2ccccc2nc1N1CCCC1 (configuration not stated)	2.3e-07M*	i	1.2e-08M*	1e-09	i	i
Nc1ncnc2c1ncn2[C@@H]1O[C@@H](C(=O)NC2CC2)[C@H](O)[C@@H]1O	?	i	i	8.7e-09	?	i
CC1(C)CC(=O)C2=C(C1)N1CCCCC1CC2=O (configuration not stated)	1.5e-08M*	i	i	3.2e-08	i	i
COc1ccc2cc3c(N)c(C(=O)NCc4ccco4)sc3nc2c1	2.4e-08M*	i	i	1e-09	i	i
N#CC(c1nc2ccccc2nc1N1CCCC1)S(=O)(=O)c1cccs1 (configuration not stated)	1.7e-08M*	i	i	2.8e-08	i	i
CCc1cc2c(=O)c(-c3ccc4c(c3)OCCO4)coc2cc1OC(=O)c1ccco1	i	i	i	1e-09	i	i
CN(C)c1ccc(/C=C/c2cc[n+]([O-])cc2)cc1	2.9e-07M*	i	1.5e-08M*	5e-09	?	i
COc1ccc(CNC(=O)c2cc3c(=O)n4ccccc4nc3n(Cc3cccnc3)c2=N)cc1	1.1e-07M*	i	?	4.1e-08	i	i
Cc1ccc(S(=O)(=O)c2cc3c(=O)n4ccccc4nc3n(Cc3ccco3)c2=N)cc1C	1.2e-08M*	i	i	4.1e-08	i	i
CCOC(=O)N1CCN(Cc2nc3c(c(=O)n(C)c(=O)n3C)n2CCCc2ccccc2)CC1	5.6e-08M*	?	?	4e-08	?	?
CC(=O)[C@@H]1CC[C@@H]2[C@@H]3CC=C4C[C@H](OS(=O)(=O)O)CC[C@@]4(C)[C@H]3CC[C@]21C	?	i	i	5.8e-09	?	i
C=CCNC(=O)C(C#N)c1nc2ccccc2nc1N1CCCCCC1 (configuration not stated)	1.3e-08M*	i	i	1e-09	i	i
SMILES	Fluorescein fluor	Rhodamine autofl	A488 fluor	A647 autofl	Texas Red fluor	Resorufin autofl
Cc1cccn2c(=O)c3cc(C#N)c(=NC(=O)c4ccc5c(c4)OCO5)n(CC(C)C)c3nc12	i	i	i	3.6e-08	i	i
C=C[C@@]1(C)C=C2CC[C@@H]3[C@](C)(CCC[C@@]3(C)C(=O)O)[C@H]2CC1	i	i	i	2.4e-09	i	i
CC1=CC(=C(C#N)c2nc3ccccc3s2)C=C(C)N1Cc1ccco1	1.9e-07M*	i	?	3.5e-08	i	i
Oc1cc(O)cc(/C=C\c2ccc(O)c(O)c2)c1	?	i	i	1e-09	i	i
CCOC(=O)N1CC=C2C(C#N)=C(N)C(C#N)(C#N)[C@H](c3ccc(OCC)c(OCC)c3)[C@H]2C1	i	i	i	1e-09	i	i
COc1ccc(N=c2oc3cc(O)ccc3cc2C(=O)NCC2CCCO2)c(OC)c1 (configuration not stated)	1.4e-08M*	i	i	2.6e-08	i	i
Cc1nn2cnc3sc4c(c3c2nc1=O)CCCC4	1e-08M*	i	i	1.3e-09	i	i
CCOC(=O)c1oc2cc(O)ccc2c(=O)c1-c1csc(C)n1	?	i	i	1.7e-08	i	i
[O-][n+]1c(CN2CCCCC2)nc2cccc3c2c1-c1ccccc1-3	1.7e-08M*	i	i	5.2e-09	i	i
COc1cccc(-c2cn3nc(C)c(C)nc3n2)c1	i	i	i	1.4e-09	i	i
O=C1c2cccc3c(N4CCCCC4)ccc(c23)C(=O)N1c1ccccn1	2.7e-07M*	i	1.3e-08M*	2.3e-09	i	i
CN1CCc2c(sc(/N=C/c3ccco3)c2C(N)=O)C1	2.5e-08M*	i	?	8.6e-09	i	i
